# In PubChem BioAssay (EPA / NIEHS):
# Activity calls are given as the source filed them. The calls were made as follows: active = hit-call score of the fitted dose curve at least 0.9, where 1 is the maximum; inactive = score below 0.9.
# Key:
# Conditions in all cases: mRNA level, 48 h; actives raise or lower the signal
# BCL2L11 (gene 10018) = experiment: LTEA_HepaRG_BCL2L11: Life Technologies and Expression Analysis (LTEA) Assay for Bcl-2 (BCL2L11) gene using HepaRG (AID 2283473)
# Method in brief: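 Human hepatic HepaRG cultures are treated 48 h with test chemicals (maximum 100 uM, 0.5% DMSO vehicle). Expression of BCL2L11 is measured by qRT-PCR against ACTB, GAPDH and POLR2A, with activity in either direction scored relative to vehicle.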
# [1] = read-out: Bcl-2 (BID) gene, BID (gene 637); experiment: LTEA_HepaRG_BID: Life Technologies and Expression Analysis (LTEA) Assay for Bcl-2 (BID) gene using HepaRG (AID 2283476)
# Method in brief: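 Duplicate 48 h treatments of HepaRG cells in serum-free induction medium spanned 100 uM downward in half-log steps, 0.5% DMSO. Transcript change quantified by qRT-PCR against three housekeeping genes, fitted up or down versus DMSO.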
# Caspase-3 (Homo sapiens) = Caspase-3 (Homo sapiens) (UniProt P42574); experiment: LTEA_HepaRG_CASP3: Life Technologies and Expression Analysis (LTEA) Assay for cysteine-aspartic acid protease (CASP3) using HepaRG (AID 2283477)
# Sequence of Caspase-3 (Homo sapiens) (P42574 whole entry, looked up): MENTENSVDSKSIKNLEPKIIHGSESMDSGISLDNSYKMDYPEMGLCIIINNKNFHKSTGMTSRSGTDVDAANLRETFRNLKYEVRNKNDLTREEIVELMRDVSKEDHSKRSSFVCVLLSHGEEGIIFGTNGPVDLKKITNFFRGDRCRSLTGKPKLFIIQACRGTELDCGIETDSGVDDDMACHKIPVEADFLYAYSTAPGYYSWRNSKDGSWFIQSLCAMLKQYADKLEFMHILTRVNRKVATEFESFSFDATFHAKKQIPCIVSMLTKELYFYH
# Method in brief: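 Transcript-level assay: CASP3 mRNA in human HepaRG after 48 h treatment, eight half-log concentrations from 100 uM in 0.5% DMSO, quantified by qRT-PCR.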
# [2] = read-out: Cytochrome P450 (CYP24A1), CYP24A1 (gene 1591); experiment: LTEA_HepaRG_CYP24A1: Life Technologies and Expression Analysis (LTEA) Assay for Cytochrome P450 (CYP24A1) using HepaRG (AID 2283478)
# Method in brief: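 Gene expression of CYP24A1 by TaqMan qRT-PCR in HepaRG after 48 h treatment, highest concentration 100 uM; activity fitted in both directions relative to DMSO vehicle.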
# [3] = read-out: Cytochrome P450 (CYP1A2), CYP1A2 (gene 1544); experiment: LTEA_HepaRG_CYP1A2: Life Technologies and Expression Analysis (LTEA) Assay for Cytochrome P450 (CYP1A2) using HepaRG (AID 2283479)
# Method in brief: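 In duplicate wells, HepaRG cultures maintained in 0.5% DMSO were treated 48 h across an 8-point, half-log series topping at 100 uM; phenobarbital (1 mM) served as induction control. Expression was read by qRT-PCR.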
# [4] = read-out: cysteine-aspartic acid protease (CASP8), CASP8 (gene 841); experiment: LTEA_HepaRG_CASP8: Life Technologies and Expression Analysis (LTEA) Assay for cysteine-aspartic acid protease (CASP8) using HepaRG (AID 2283480)
# Method in brief: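 CASP8 transcript measured by TaqMan qRT-PCR with ACTB/GAPDH/POLR2A normalization, after 48 h chemical exposure of HepaRG cells in serum-free induction medium. Eight concentrations, top 100 uM, half-log steps, 0.5% DMSO vehicle; fits in both directions versus DMSO.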
# [5] = read-out: Cytochrome P450 (CYP2B6), CYP2B6 (gene 1555); experiment: LTEA_HepaRG_CYP2B6: Life Technologies and Expression Analysis (LTEA) Assay for Cytochrome P450 (CYP2B6) using HepaRG (AID 2283481)
# Method in brief: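 Human HepaRG, 48 h dosing, 0.5% DMSO vehicle, top dose 100 uM. CYP2B6 transcript by qRT-PCR, housekeeping-normalized, bidirectional curve fit.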
# [6] = read-out: Cytochrome P450 2C19 (Homo sapiens) (UniProt P33261); experiment: LTEA_HepaRG_CYP2C19: Life Technologies and Expression Analysis (LTEA) Assay for CYP2C19 using HepaRG (AID 2283482)
# Method in brief: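 Endpoint: CYP2C19 mRNA change, bidirectional fit vs 0.5% DMSO. Cells: HepaRG, 48 h exposure, eight-point series topping at 100 uM. Quantitation: qRT-PCR normalized to ACTB, GAPDH, POLR2A.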
# CYP2C8 (gene 1558) = experiment: LTEA_HepaRG_CYP2C8: Life Technologies and Expression Analysis (LTEA) Assay for CYP2C8 using HepaRG (AID 2283483)
# Method in brief: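 CYP2C8 expression measured by TaqMan qRT-PCR and normalized to three housekeeping genes. HepaRG cultures were treated for 48 h with an eight-point half-log series topping at 100 uM, vehicle 0.5% DMSO, duplicates; fitted both directions against DMSO.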
# CYP2C9 (gene 1559) = experiment: LTEA_HepaRG_CYP2C9: Life Technologies and Expression Analysis (LTEA) Assay for CYP2C9 using HepaRG (AID 2283484)
# Method in brief: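 CYP2C9 transcript level, quantified by TaqMan qRT-PCR against three housekeeping genes, was fitted bidirectionally relative to 0.5% DMSO. HepaRG cultures were treated 48 h, in duplicate, at eight half-log concentrations topping at 100 uM.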
# CYP2E1 (gene 1571) = experiment: LTEA_HepaRG_CYP2E1: Life Technologies and Expression Analysis (LTEA) Assay for CYP2E1 using HepaRG (AID 2283485)
# Method in brief: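 CYP2E1 transcript measured by Fluidigm qRT-PCR against three housekeeping genes in human HepaRG cells treated 48 h (top 100 uM, half-log steps, 0.5% DMSO vehicle). Gain or loss fitted relative to DMSO baseline.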
# CYP4A11 (gene 1579) = experiment: LTEA_HepaRG_CYP4A11: Life Technologies and Expression Analysis (LTEA) Assay for CYP4A11 using HepaRG (AID 2283486)
# Method in brief: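 Human hepatic HepaRG cultures receive duplicate 48 h exposures across a concentration-response series topping at 100 uM. Expression changes in CYP4A11 are measured by qRT-PCR relative to DMSO controls.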
# [7] = read-out: Cytochrome P450 3A4 (Homo sapiens) (UniProt P08684); experiment: LTEA_HepaRG_CYP3A4: Life Technologies and Expression Analysis (LTEA) Assay for CYP3A4 using HepaRG (AID 2283487)
# Method in brief: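 HepaRG, 48 h exposure, 8-pt CRC from 100 uM (half-log), 0.5% DMSO, duplicates; serum-free induction medium. Readout: CYP3A4 mRNA, qRT-PCR, ACTB/GAPDH/POLR2A normalization. Bidirectional fit vs DMSO.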
# [8] = read-out: DNA damage-inducible transcript 3 (DDIT3), DDIT3 (gene 1649); experiment: LTEA_HepaRG_DDIT3: Life Technologies and Expression Analysis (LTEA) Assay for DNA damage-inducible transcript 3 (DDIT3) using HepaRG (AID 2283488)
# Method in brief: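 DDIT3 transcript was quantified by qRT-PCR with ACTB/GAPDH/POLR2A normalization after 48 h chemical treatment of differentiated HepaRG cells in 0.5% DMSO. Dosing was eight-point, half-log, top 100 uM, duplicate wells. Curves fitted bidirectionally versus DMSO.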
# [9] = read-out: Pro-epidermal growth factor (Homo sapiens) (UniProt P01133); experiment: LTEA_HepaRG_EGF: Life Technologies and Expression Analysis (LTEA) Assay for Epidermal growth factor (EGF) using HepaRG (AID 2283489)
# Method in brief: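 Concentration-response mRNA assay: HepaRG cells dosed 48 h (max 100 uM, 0.5% DMSO), EGF measured by qRT-PCR and normalized to ACTB/GAPDH/POLR2A.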
# [10] = read-out: Early growth response protein 1 (EGR1) transcription factor, EGR1 (gene 1958); experiment: LTEA_HepaRG_EGR1: Life Technologies and Expression Analysis (LTEA) Assay for Early growth response protein 1 (EGR1) transcription factor using HepaRG (AID 2283490)
# Method in brief: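 EGR1 transcript levels quantified by qRT-PCR (Fluidigm arrays) against three housekeeping genes after 48 h chemical exposure of HepaRG cells. Eight-point half-log series topping at 100 uM, 0.5% DMSO vehicle, analyzed for gain or loss.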
# [11] = read-out: Ezrin (EZR), EZR (gene 7430); experiment: LTEA_HepaRG_EZR: Life Technologies and Expression Analysis (LTEA) Assay for Ezrin (EZR) using HepaRG (AID 2283491)
# Method in brief: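 Read-out is EZR transcript level by qRT-PCR, normalized to three housekeeping genes and fitted bidirectionally against the DMSO control. Human HepaRG cells received test chemicals for 48 h at eight half-log concentrations up to 100 uM in 0.5% DMSO.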
# [12] = read-out: Cytochrome P450 3A7 (Homo sapiens) (UniProt P24462); experiment: LTEA_HepaRG_CYP3A7: Life Technologies and Expression Analysis (LTEA) Assay for CYP3A7 using HepaRG (AID 2283492)
# Method in brief: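 qRT-PCR of CYP3A7 in HepaRG lysates after 48 h treatment; concentration-response (8 points, max 100 uM) analysed bidirectionally relative to 0.5% DMSO controls.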
# [13] = read-out: Apoptosis regulator Bcl-2 (Homo sapiens) (UniProt P10415); experiment: LTEA_HepaRG_BCL2: Life Technologies and Expression Analysis (LTEA) Assay for Bcl-2 gene using HepaRG (AID 2283475)
# Method in brief: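 qRT-PCR of BCL2 transcript, normalized to three housekeeping genes (ACTB, GAPDH, POLR2A), after 48 h chemical exposure of HepaRG cells; concentrations top 100 uM with half-log dilutions, 0.5% DMSO vehicle, duplicates; changes up or down fitted relative to vehicle.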
# Sequence of Cytochrome P450 3A7 (Homo sapiens) (P24462 whole entry, looked up): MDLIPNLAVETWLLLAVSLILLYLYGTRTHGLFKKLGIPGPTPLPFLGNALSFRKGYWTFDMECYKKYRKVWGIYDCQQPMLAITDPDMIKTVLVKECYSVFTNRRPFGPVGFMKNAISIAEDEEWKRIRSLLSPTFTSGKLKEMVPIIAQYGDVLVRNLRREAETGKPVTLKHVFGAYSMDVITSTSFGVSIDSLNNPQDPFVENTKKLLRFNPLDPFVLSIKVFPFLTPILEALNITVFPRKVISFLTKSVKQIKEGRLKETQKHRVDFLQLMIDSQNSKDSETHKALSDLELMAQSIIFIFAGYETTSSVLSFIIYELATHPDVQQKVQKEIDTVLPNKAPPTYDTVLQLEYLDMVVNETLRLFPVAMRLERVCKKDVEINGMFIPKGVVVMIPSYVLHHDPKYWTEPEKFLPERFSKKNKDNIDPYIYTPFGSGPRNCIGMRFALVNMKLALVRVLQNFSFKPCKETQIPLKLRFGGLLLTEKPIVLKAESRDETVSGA
# Sequence of Cytochrome P450 2C19 (Homo sapiens) (P33261 whole entry, looked up): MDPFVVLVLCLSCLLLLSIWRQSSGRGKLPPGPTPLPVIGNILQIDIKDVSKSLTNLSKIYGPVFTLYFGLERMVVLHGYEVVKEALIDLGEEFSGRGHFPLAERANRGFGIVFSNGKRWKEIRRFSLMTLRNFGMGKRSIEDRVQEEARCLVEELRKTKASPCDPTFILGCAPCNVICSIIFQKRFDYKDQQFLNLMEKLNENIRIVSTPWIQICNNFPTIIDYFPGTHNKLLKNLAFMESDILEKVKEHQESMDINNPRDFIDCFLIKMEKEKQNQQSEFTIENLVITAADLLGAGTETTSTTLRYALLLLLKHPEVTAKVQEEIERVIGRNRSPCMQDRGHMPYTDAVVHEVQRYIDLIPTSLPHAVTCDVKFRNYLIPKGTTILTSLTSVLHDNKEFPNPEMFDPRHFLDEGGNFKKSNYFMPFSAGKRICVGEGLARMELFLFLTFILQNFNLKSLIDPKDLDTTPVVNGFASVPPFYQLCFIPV
# Sequence of Cytochrome P450 3A4 (Homo sapiens) (P08684 whole entry, looked up): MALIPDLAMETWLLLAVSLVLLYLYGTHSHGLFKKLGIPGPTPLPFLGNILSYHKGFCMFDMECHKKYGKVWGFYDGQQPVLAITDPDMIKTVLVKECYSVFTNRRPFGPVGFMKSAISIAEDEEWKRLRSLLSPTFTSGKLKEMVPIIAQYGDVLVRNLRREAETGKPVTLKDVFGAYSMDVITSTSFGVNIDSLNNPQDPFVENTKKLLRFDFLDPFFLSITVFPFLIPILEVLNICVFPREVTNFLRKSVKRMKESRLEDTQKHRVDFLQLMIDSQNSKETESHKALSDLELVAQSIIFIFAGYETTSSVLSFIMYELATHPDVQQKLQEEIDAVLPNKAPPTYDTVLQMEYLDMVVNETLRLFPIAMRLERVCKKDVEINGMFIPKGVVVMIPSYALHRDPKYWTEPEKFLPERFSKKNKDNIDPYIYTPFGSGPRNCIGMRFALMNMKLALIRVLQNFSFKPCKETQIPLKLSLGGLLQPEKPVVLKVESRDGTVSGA
# Sequence of Apoptosis regulator Bcl-2 (Homo sapiens) (P10415 whole entry, looked up): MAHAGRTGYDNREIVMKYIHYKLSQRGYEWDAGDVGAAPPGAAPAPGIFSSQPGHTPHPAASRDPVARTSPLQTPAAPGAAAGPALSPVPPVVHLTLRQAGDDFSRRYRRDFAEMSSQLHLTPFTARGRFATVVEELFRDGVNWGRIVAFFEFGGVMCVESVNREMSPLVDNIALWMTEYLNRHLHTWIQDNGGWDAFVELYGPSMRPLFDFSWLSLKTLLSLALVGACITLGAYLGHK
smiles,measurement,setting,value
CCc1cccc(CC)c1N,outcome,BCL2L11 (gene 10018),inactive
same,outcome,[1],inactive
same,outcome,Caspase-3 (Homo sapiens),inactive
same,outcome,[2],inactive
same,AC50,[3],50 µM (active)
same,outcome,[4],inactive
same,AC50,[5],6.35 µM (active)
same,outcome,[6],inactive
same,outcome,CYP2C8 (gene 1558),inactive
same,outcome,CYP2C9 (gene 1559),inactive
same,outcome,CYP2E1 (gene 1571),inactive
same,outcome,CYP4A11 (gene 1579),inactive
same,outcome,[7],inactive
same,outcome,[8],inactive
same,outcome,[9],inactive
same,outcome,[10],inactive
same,outcome,[11],inactive
same,outcome,[12],inactive
Nc1ccn([C@@H]2O[C@H](CO)[C@@H](O)[C@@H]2O)c(=O)n1,outcome,BCL2L11 (gene 10018),inactive
same,outcome,[1],inactive
same,outcome,Caspase-3 (Homo sapiens),inactive
same,outcome,[2],inactive
same,outcome,[3],inactive
same,outcome,[4],inactive
same,outcome,[5],inactive
same,outcome,CYP2C8 (gene 1558),inactive
same,outcome,CYP2C9 (gene 1559),inactive
same,outcome,CYP2E1 (gene 1571),inactive
same,outcome,CYP4A11 (gene 1579),inactive
same,outcome,[7],inactive
same,outcome,[8],inactive
same,outcome,[9],inactive
same,outcome,[10],inactive
same,outcome,[11],inactive
same,outcome,[12],inactive
CCCc1ccccc1,outcome,BCL2L11 (gene 10018),inactive
same,outcome,[1],inactive
same,outcome,Caspase-3 (Homo sapiens),inactive
same,outcome,[2],inactive
same,outcome,[4],inactive
same,outcome,[5],inactive
same,outcome,[6],inactive
same,outcome,CYP2C8 (gene 1558),inactive
same,outcome,CYP2C9 (gene 1559),inactive
same,outcome,CYP2E1 (gene 1571),inactive
same,outcome,CYP4A11 (gene 1579),inactive
same,outcome,[7],inactive
same,outcome,[8],inactive
same,outcome,[9],inactive
same,outcome,[10],inactive
same,outcome,[11],inactive
same,outcome,[12],inactive
CCCCC(CC)C(=O)OCCOCCOCCOC(=O)C(CC)CCCC (configuration not stated),outcome,BCL2L11 (gene 10018),inactive
same,outcome,[13],inactive
same,outcome,[1],inactive
same,outcome,Caspase-3 (Homo sapiens),inactive
same,outcome,[2],inactive
same,outcome,[4],inactive
same,outcome,[5],inactive
same,outcome,[6],inactive
same,outcome,CYP2C8 (gene 1558),inactive
same,outcome,CYP2C9 (gene 1559),inactive
same,outcome,CYP2E1 (gene 1571),inactive
same,AC50,CYP4A11 (gene 1579),50 µM (active)
same,outcome,[7],inactive
same,outcome,[8],inactive
same,outcome,[9],inactive
same,outcome,[10],inactive
same,outcome,[11],inactive
same,outcome,[12],inactive
CCCCCCOC(=O)CC(CC(=O)OCCCCCC)(OC(=O)CCC)C(=O)OCCCCCC,outcome,BCL2L11 (gene 10018),inactive
same,outcome,[13],inactive
same,outcome,[1],inactive
same,outcome,Caspase-3 (Homo sapiens),inactive
same,outcome,[2],inactive
same,outcome,[4],inactive
same,AC50,[5],12.3 µM (active)
same,outcome,[6],inactive
same,outcome,CYP2C8 (gene 1558),inactive
same,outcome,CYP2C9 (gene 1559),inactive
same,outcome,CYP2E1 (gene 1571),inactive
same,outcome,CYP4A11 (gene 1579),inactive
same,AC50,[7],17.7 µM (active)
same,outcome,[8],inactive
same,outcome,[9],inactive
same,outcome,[10],inactive
same,outcome,[11],inactive
same,outcome,[12],inactive
OCCOCCOCCO,outcome,BCL2L11 (gene 10018),inactive
same,outcome,[1],inactive
same,outcome,Caspase-3 (Homo sapiens),inactive
same,outcome,[2],inactive
same,outcome,[3],inactive
same,outcome,[4],inactive
same,outcome,[5],inactive
same,outcome,[6],inactive
same,outcome,CYP2C8 (gene 1558),inactive
same,outcome,CYP2C9 (gene 1559),inactive
same,outcome,CYP2E1 (gene 1571),inactive
same,outcome,CYP4A11 (gene 1579),inactive
same,outcome,[7],inactive
same,outcome,[8],inactive
same,outcome,[9],inactive
same,outcome,[10],inactive
same,outcome,[11],inactive
same,outcome,[12],inactive
Cn1c(=O)c2[nH]cnc2n(C)c1=O,outcome,BCL2L11 (gene 10018),inactive
same,AC50,[1],0.312 µM (active)
same,outcome,Caspase-3 (Homo sapiens),inactive
same,outcome,[2],inactive
same,outcome,[4],inactive
same,outcome,[5],inactive
same,outcome,[6],inactive
same,outcome,CYP2C8 (gene 1558),inactive
same,outcome,CYP2E1 (gene 1571),inactive
same,outcome,CYP4A11 (gene 1579),inactive
same,outcome,[7],inactive
same,outcome,[8],inactive
same,outcome,[9],inactive
same,outcome,[10],inactive
same,outcome,[11],inactive
same,outcome,[12],inactive
